Experimental data as given in PubChem BioAssay (Tox21).
Results filed as inconclusive are left out. A call without a number means that no potency is given here. Calls of active or inactive are those of the source. The call rests on the fitted dose curve; in most records, active means well fitted cell-killing curve with a large enough effect in the repeat runs; inconclusive means weak or mixed curves, or effect the other way; inactive means flat fitted curve, though single readings scatter.

experiment: qHTS assay to identify small molecule antagonists of the retinoid acid receptor (RAR) signaling pathway - cell viability counter screen (AID 1159551); details: C3RL4 cells viability, ATP luminescence (CellTiter-Glo), 6 h; series mostly up to 92.4 µM; further: nearly all actives have a fitted effect of over 35% in size
Description: U.S. Tox21 Program National Center for Advancing Translational Sciences [NCATS] NIH Chemical Genomics Center [NCGC] U.S. Environmental Protection Agency [EPA] National Institutes of Environmental Health Sciences [NIEHS] National Toxicology Program [NTP] U.S. Food and Drug Administration [FDA] Tox21 Assay Overview: All-trans Retinoic acid (atRA) is the potent natural metabolite of retinol and plays an important role in normal embryonic development and maintenance of cellular phenotype in adult animals. atRA is the activating ligand for the retinoic acid receptors (RARs) which form heterodimers with retinoid X receptors (RXRs) on the retinoic acid response element (RARE). Through activation of the RAR/RXRs nuclear receptors, atRA regulates the transcription of a large number of protein-coding genes and regulatory RNAs. Intracellular levels of atRA are controlled by the retinol signaling pathway (RSP) that regulates the biosynthesis and catabolism of atRA to maintain physiological levels. Chemicals that interfere with the RSP can cause abnormal intracellular levels of atRA and therefore are potential developmental toxicants. To assess compounds for the potential adverse effect on embryonic development through interfering with retinol signaling, a cell-based RARE luciferase reporter gene assay was used. C3RL4 cell line (OARSA/CFSAN/FDA, Laurel, MD) was used to screen Tox21 10K compound library for identifying inhibitors of the RSP. Also cytotoxicity was assessed by determining the viability of cells based on the quantitation of ATP.
Tox21 Assay Protocol Summary: C3RL4 cells were seeded at 1,000/well in 4 uL of assay medium into white solid 1,536-well tissue culture plates (Greiner Bio-One North America Inc. Monroe, NC) using a Multidrop Combi (Thermo Scientific, Waltham, MA) dispenser. After incubation at 37 C and 5% CO2 for an overnight, 23 nL of compounds dissolved in DMSO, positive control or DMSO only were transferred by a Pintool station (Kalypsys, San Diego, CA). One ul of 1 uM (final concentration) of Retinol was added right after the compound addition by using a Flying Reagent Dispenser (FRD) (Aurora Discovery, San Diego, CA). After 6 hr incubation at 37 C and 5% CO2, 5 uL of CellTiter-Glo reagent (Promega Corporation, Madison, WI) was added to each assay plate using an FRD. Luminescence was quantified on a ViewLux plate reader (PerkinElmer, Waltham, MA) after 30 min incubation at room temperature.
Potency means the concentration at half of the fitted maximal effect.

Q: Which Potency does the source give for `COc1ccccc1N=Nc1c(S(=O)(=O)O)cc2cc(S(=O)(=O)O)cc(NC(C)=O)c2c1O` here?
A: The Potency was 22.9 µM (active).

Q: For `OCC1CC=CCC1` (stereo not given), which Potency is on record?
A: The Potency was “inactive”.

Q: For `CC(=O)Oc1ccc(C(=C2CCCCC2)c2ccc(OC(C)=O)cc2)cc1`, which Potency is on record?
A: Its Potency is “inactive”.

Q: Which Potency does the source give for `CCCOC(=O)c1ccc(N)cc1` here?
A: Its Potency is “inactive”.

Q: With `C=CCOC(=O)/C=C\C(=O)OCC=C` as the compound, how does the Potency read?
A: Its Potency is “inactive”.

Q: With `c1cnc2c(n1)CCCC2` as the compound, how does the Potency read?
A: The Potency was “inactive”.

Q: For `CCC1(C)CC(=O)NC1=O` (stereo not given), which Potency is on record?
A: Its Potency is “inactive”.

Q: For `CC(=O)N(c1onc(C)c1C)S(=O)(=O)c1ccc(N)cc1`, which Potency is on record?
A: Its Potency is “inactive”.

Q: With `C/C(=N/NC(=O)c1ccncc1)C(=O)O` as the compound, how does the Potency read?
A: Its Potency is “inactive”.

Q: For `CC(=N\O)/C(C)=N/O`, which Potency is on record?
A: Its Potency is “inactive”.

Q: With `COc1ccc(CCC(=O)c2c(O)cc(O[C@@H]3O[C@H](CO)[C@@H](O)[C@H](O)[C@H]3O[C@@H]3O[C@@H](C)[C@H](O)[C@@H](O)[C@H]3O)cc2O)cc1O` as the compound, how does the Potency read?
A: The Potency was “inactive”.

Q: With `OCCSc1ccccc1` as the compound, how does the Potency read?
A: The Potency was “inactive”.

Q: Which Potency does the source give for `CCC(=O)Oc1ccc(/C(CC)=C(\CC)c2ccc(OC(=O)CC)cc2)cc1` here?
A: The Potency was “inactive”.

Q: For `COc1ccc(C(=O)c2cccc(O)c2)c(OC)c1`, which Potency is on record?
A: The Potency was “inactive”.

Q: Which Potency does the source give for `Fc1c(F)c(F)c(Br)c(F)c1F` here?
A: The Potency was “inactive”.

Q: With `Cc1ccc(S(=O)(=O)NC2CCCCC2)cc1` as the compound, how does the Potency read?
A: Its Potency is “inactive”.

Q: With `CCOC(=O)c1ccccc1C` as the compound, how does the Potency read?
A: Its Potency is “inactive”.

Q: With `CCC(=O)OC/C=C/c1ccccc1` as the compound, how does the Potency read?
A: The Potency was “inactive”.

Q: Which Potency does the source give for `Cc1cc(O)c(C(C)C)cc1Cl` here?
A: The Potency was “inactive”.

Q: For `CCC(C)(C)C1CCC(O)CC1` (stereo not given), which Potency is on record?
A: Its Potency is “inactive”.

Q: For `O=C(CCCCCCCCC#CI)Oc1ccccc1`, which Potency is on record?
A: The Potency was “inactive”.

Q: With `CCC(C(=O)OCCN(CC)CC)c1ccccc1` (stereo not given) as the compound, how does the Potency read?
A: The Potency was “inactive”.

Q: Which Potency does the source give for `CCc1nn(CCCN2CCN(c3cccc(Cl)c3)CC2)c(=O)n1CCOc1ccccc1` here?
A: The Potency was “inactive”.

Q: Which Potency does the source give for `CC(C)(C)CC(C)(C)c1ccc(OCCO)cc1` here?
A: Its Potency is “inactive”.

Q: For `Cc1nc2ccccc2s1`, which Potency is on record?
A: The Potency was “inactive”.

Q: For `Nc1nccs1`, which Potency is on record?
A: The Potency was “inactive”.

Q: For `O=C(CCCN1CCC(O)(c2ccc(Br)cc2)CC1)c1ccc(F)cc1`, which Potency is on record?
A: Its Potency is “inactive”.

Q: With `CNCCCC1c2ccccc2C=Cc2ccccc21` as the compound, how does the Potency read?
A: The Potency was “inactive”.

Q: With `NC(=O)N(O)[C@@H]1COc2cc(OCc3ccccc3)ccc21` as the compound, how does the Potency read?
A: The Potency was “inactive”.

Q: With `CC1=CC(O)CC(C)(C)C1` (stereo not given) as the compound, how does the Potency read?
A: The Potency was “inactive”.

Q: With `CC(=O)Nc1ccc(N)cc1` as the compound, how does the Potency read?
A: The Potency was “inactive”.

Q: With `CC(C)(C)C(=O)O` as the compound, how does the Potency read?
A: Its Potency is “inactive”.

Q: Which Potency does the source give for `Cc1oncc1C(=O)Nc1ccc(C(F)(F)F)cc1` here?
A: The Potency was “inactive”.

Q: With `O=C(O)c1cccc(O)c1` as the compound, how does the Potency read?
A: Its Potency is “inactive”.

Q: With `CCCCCCOC(=O)CCCCCCCC(=O)OCCCCCC` as the compound, how does the Potency read?
A: The Potency was “inactive”.

Q: With `N#C[C@@H]1C[C@@H]2C[C@@H]2N1C(=O)[C@@H](N)C12CC3CC(CC(O)(C3)C1)C2` as the compound, how does the Potency read?
A: The Potency was “inactive”.

Q: Which Potency does the source give for `O=C(/C=C/c1ccccc1)OCCCc1ccccc1` here?
A: The Potency was “inactive”.

Q: For `O=C(O)c1c(O)c(-c2ccccc2)nc2ccccc12`, which Potency is on record?
A: Its Potency is “inactive”.

Q: With `NC(=O)Nc1ccc(Cl)c(Cl)c1` as the compound, how does the Potency read?
A: Its Potency is “inactive”.

Q: Which Potency does the source give for `O=C(O)C(Cc1cc(I)c(O)c(I)c1)c1ccccc1` (stereo not given) here?
A: Its Potency is “inactive”.
